Sampled rows, rich in hits. Any-hit rate of the full collection: about 4.8%.
NALP1 yeast inh – NALP1 inflammasome inhibitors in reconstituted yeast, colorimetric, S. cerevisiae, triplicate retest | actives 0.61% (n = 280,000) | AID 2071, 2009 | inhibition, % at 10 µM | S. cerevisiae NALP1/ASC/caspase-1 growth, X-gal OD620, 72 h; in the data active means inhibition mostly above about 24%, no sharp cut-off; inactive means mostly below about 32%
tim10-1 inh – growth inhibitors of tim10-1 mutant yeast, primary screen, luminescence, uHTS; S. cerevisiae tim10-1 ts strain growth, BacTiter-Glo, 24 h; inhibition, % at 20 µM; actives 2.2% (n = 330,000); AID 463190, 2010;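 active means inhibition of at least 40%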;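 further: mutant grown at 25 °C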
SKKanGAS inh – S. pyogenes SKKanGAS growth inhibitors in kanamycin, primary screen, streptokinase expression inhibitor project, SKKanGAS strain, BacTiter-Glo luminescence. inhibition, % at 7.5 µM. actives 1.3% (n = 300,000). 6 h;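 active means mean replicate score, as percent of positive control median, at least 50; inconclusive means mean below 50 but one replicate at or above 50; inactive means mean and every replicate below 50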;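 further: strain carries kanamycin resistance gene driven by streptokinase promoter and grows in 40 µg/ml kanamycin; loss of luminescence reflects streptokinase promoter inhibition or plain growth inhibition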
PfHsp90 yeast 2 – growth inhibition of PfHsp90-expressing yeast, primary screen, antimalarial PfHsp90 inhibitor project, S. cerevisiae, BacTiter-Glo luminescence, single point, set 2 | BacTiter-Glo ATP, 48 h; yeast lacking PDR1 and PDR3 efflux regulators | inhibition, % at 9.4 µM | actives 0.32% (n = 310,000);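 active means every replicate shows inhibition above about 80%, whatever the replicate mean, limit read from the data; inconclusive means mean inhibition reaches the set limit but some replicate falls short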
tim23-1 inh – growth inhibitors of tim23-1 mutant yeast, primary screen, luminescence, uHTS; S. cerevisiae tim23-1 growth, BacTiter-Glo luminescence, 24 h; inhibition, % at 20 µM; actives 1.3% (n = 330,000); AID 463212, 2010;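 active means growth inhibition of the mutant yeast at or above 50%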;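 further: temperature-sensitive mutant grown at 25 °C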
TIM10 inh – growth inhibitors of isogenic TIM10 control yeast, primary screen, counter-screen for tim10-1 yeast inhibitor project, luminescence, uHTS; S. cerevisiae TIM10 strain growth, BacTiter-Glo luminescence, 24 h; inhibition, % at 10 µM; actives 1.4% (n = 330,000); AID 463195, 2010;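 active means inhibition of 40% or more at the single tested concentration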;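 further: wild-type TIM10 isogenic control strain grown at permissive 25 °C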
Hits are given with their value; - = inactive; ? = inconclusive; . = not tested or not shown; + = active, no number.

SMILES	NALP1 yeast inh	tim10-1 inh	SKKanGAS inh	PfHsp90 yeast 2	tim23-1 inh	TIM10 inh
Cc1nc(C(=O)NCCC(C)C)sc1C1(C)CC(c2cccc([N+](=O)[O-])c2)=NO1 (stereo not drawn)	.	-	-	-	-	-
CSc1nc(Oc2ccc3ccccc3c2)c2sccc2n1	-	-	54	-	-	-
N/C(Cc1ccc([N+](=O)[O-])cc1)=N\OC(=O)COc1ccccc1Cl	-	-	-	-	-	-
Clc1ccc(Nc2ccc(NCc3ccccc3)nn2)cc1	72	-	-	-	-	-
Cc1onc(-c2ccccc2)c1C(=O)NNC(=O)c1ccccc1	.	-	.	-	-	-
C=C(C)COc1ccc(-c2[nH]ncc2Oc2cccc(OC)c2)c(O)c1	-	-	76	110	-	-
CC(=NNC(=S)N1CCN(C2CCCCCC2)CC1)c1ccccn1	.	.	.	103	.	.
CSc1ccc(/C=C/c2ccc3cccc(O)c3n2)cc1	-	-	100.5	-	-	-
O=C(Nc1nnc(SCC(=O)N2CCOCC2)s1)c1ccccc1Cl	-	-	-	-	-	-
O=C(CSc1nc2ccccc2c(=O)n1-c1ccc(F)cc1)NCc1ccco1	-	-	-	-	-	-
CCCOc1ccc(C(=O)OCC(=O)c2c(N)n(C)c(=O)n(C)c2=O)cc1OCC	-	-	-	-	-	-
COCCNC(=O)/C(C#N)=C/c1ccc(SC)cc1	-	-	-	-	-	-
COc1ccccc1NC(=O)NC1CCCc2ccccc21 (stereo not drawn)	-	-	-	-	-	-
O=C(O)CN1C(=O)/C(=C\c2cc(Br)ccc2OCc2ccc(Cl)cc2)SC1=S	-	.	93.9	-	.	.
Cn1c(CNC(=O)c2cccs2)nnc1SCC(=O)Nc1ccc(Cl)cc1	-	-	-	-	-	-
Cn1cnc([N+](=O)[O-])c1S(=O)(=O)c1cccc(Cl)c1	66	-	-	-	-	-
CCOC(=O)c1ccc(NC(=S)N(CCCN2CCCCC2)Cc2ccco2)cc1	44	-	-	-	-	-
CC1CC(C)CN(S(=O)(=O)N2CCC(C(=O)NCCc3ccccc3)CC2)C1 (stereo not drawn)	-	-	-	-	-	-
COc1ccc(S(=O)(=O)N(CCCN2CCOCC2)Cc2cccc3ccccc23)cc1	39	-	-	-	-	-
CN(C)S(=O)(=O)c1ccc(-c2csc(N/N=C/c3ccc(O)cc3)n2)cc1	-	-	65.4	-	-	-
COc1ccc(C(=O)OCCN2C(=O)c3ccccc3C2=O)cc1	-	-	-	-	-	-
COc1ccccc1Nc1nc(-c2ccccc2O)nc2ccccc12	-	-	-	-	-	-
O=C1/C(=C\c2ccc(Cl)cc2)CCC1CNc1ccc(Cl)cc1 (stereo not drawn)	.	.	.	147	.	.
CCCCNc1c(-c2ccc(SC3CCCCC3)cc2)nc2ccccn12	.	-	71	-	-	-
Cn1c(C(=O)N2CCCC(C(=O)NCCN3CCOCC3)C2)cc2sccc21 (stereo not drawn)	30	-	-	-	-	-
SMILES	NALP1 yeast inh	tim10-1 inh	SKKanGAS inh	PfHsp90 yeast 2	tim23-1 inh	TIM10 inh
C#Cc1ccc([C@H]2C=C(C(=O)N3CCN(Cc4ccc5c(c4)OCO5)CC3)O[C@@H](OCc3ccc(CO)cc3)C2)cc1	-	-	-	-	-	-
COCCNC(=O)/C(C#N)=C/c1c(N2CCN(c3cccc(Cl)c3)CC2)nc2c(C)cccn2c1=O	-	-	-	-	-	-
CCCc1ccc(OCC(O)CN2CCN(c3ccccc3)CC2)cc1 (stereo not drawn)	-	-	-	-	-	-
CCC1(c2ccc(Cl)cc2)NC(=O)N(CC(=O)NCc2ccc(F)cc2)C1=O (stereo not drawn)	-	-	-	-	-	-
Cc1ccc(C)c(S(=O)(=O)/N=C2\C=C(NS(=O)(=O)c3ccccc3)C(=O)c3ccccc32)c1	-	-	107	-	-	-
O=C(Cc1ccc([N+](=O)[O-])cc1)N1CCCCCC1	-	-	-	-	-	-
CCN(Cc1ccccc1)S(=O)(=O)c1c(N)n(C)c(=O)n(C)c1=O	-	-	-	-	-	-
O=C1S/C(=C\c2ccc(O)c([N+](=O)[O-])c2)C(=O)N1c1ccccc1Cl	28	-	-	-	-	-
NS(=O)(=O)c1cc(C(=O)OCC(=O)N2CCc3ccccc3C2)ccc1Cl	.	-	.	-	-	-
Cn1c2ccccc2c2ccc3c(c21)C(=O)C=CC3=O	.	.	.	124	.	.
Cc1ccc(C(=O)Nc2ncc([N+](=O)[O-])s2)cc1	-	.	-	-	.	.
C=C(C)COc1ccc(-c2[nH]ncc2-c2ccc(OC)cc2)c(O)c1	.	-	75	-	-	-
Nc1nonc1-n1nnc(C(=O)N/N=C/c2ccc(OCc3cccc(Cl)c3)cc2)c1CN1CCCCC1	-	-	-	-	-	-
Cc1ccccc1NC(=O)CCCCCN1C(=O)[C@@H]2Cc3ccccc3CN2C1=O	-	-	-	-	-	-
CCCCN(CCCC)S(=O)(=O)c1ccc(NC(=O)CN2CCOCC2)cc1	41	-	-	-	-	-
COc1ccc(C(=O)NC(=S)NNC(=O)COc2ccccc2)cc1	-	-	88.4	-	-	-
O=C(NC1CCCCC1)N1CCN(C(c2ccccc2)c2ccccc2)CC1	41	-	-	-	-	-
O=C(O)C(=Cc1ccccc1)Cc1ccccc1	.	.	.	-	.	.
Cc1oc2cc(O)ccc2c(=O)c1Oc1ccc2ccccc2c1	32.4	-	-	-	-	-
COc1cc(CNC2CCCC2)c(Br)cc1OC1CCCC1	-	-	-	-	-	-
CSCCC(NS(=O)(=O)c1ccc(Cl)cc1)C(=O)OCC(=O)N(C(C)C)C(C)C (stereo not drawn)	35.2	-	-	-	-	-
COC(=O)[C@H]1[C@H](CCc2ccccc2)NC(=O)N(Cc2ccccc2)[C@@H]1C	.	.	73	-	.	.
O=C(CCCSc1ccccc1)Nc1nc(-c2ccccn2)cs1	-	-	105	-	-	-
Cc1nc2c(-c3ccccc3)c(C)[nH]n2c(=O)c1Cc1ccccc1	-	-	52	-	-	-
O=C(Nc1ccc2ccccc2c1)c1ccc(NS(=O)(=O)c2ccc(Br)s2)cc1	-	-	96	-	-	-
CC(C)(C)c1cc(-c2nc(N)nc(N)n2)c(O)c(C(C)(C)C)c1	.	-	.	+	-	-
CCc1ccc(S(=O)(=O)/N=C2\C=C(NS(=O)(=O)c3ccccc3)C(=O)c3ccccc32)cc1	-	-	63	-	-	-
CCN1CCN(C(=O)c2ccc(CS(=O)Cc3ccc(C)cc3)o2)CC1 (stereo not drawn)	-	-	-	-	-	-
O=c1c2ccccc2sn1-c1cc(S(=O)(=O)N2CCOCC2)ccc1N1CCCC1	-	-	85	-	-	-
CCCc1cc(=O)[nH]c(SCCOc2ccc(OCC)cc2)n1	43.7	-	-	.	-	-

Screens: PubChem BioAssay, several laboratories
